Source: PubChem BioAssay (NCATS)
Records with an inconclusive call do not appear. The source made the active and inactive calls. Calls come from the whole dose curve; as a rule, active = well fitted cell-killing curve with a large enough effect; inconclusive = small, poorly fitted or top-dose-only effect; inactive = flat fitted curve, though single readings scatter.

assay: Quantitative highthroughput screen to assess conditional lethalithy of P12 Ichikawa cells grown in RPMI1640 with untreated serum (RPMI+s) (AID 1963881); conditions: ATP luminescence, 48 h; Potency: viability; series mostly up to 45.8 µM; viability: at the top concentration; note: nearly all actives have a fitted effect of over 35% in size
From the text: Assay Provider: Jason Cantor Ph.D.
Department of Biochemistry
University of Wisconsin-Madison, Madison, WI, USA
Chemical screening studies have identified drug sensitivities across hundreds of cancer cell lines but most putative therapeutics fail to translate. Discovery and development of drug candidates in models that more accurately reflect nutrient levels in human blood is a major challenge. Here we performed high-throughput screens in conventional versus Human Plasma-Like Medium (HPLM) to identify compounds that were "missed" when screening using the artificial culture condition. Sets of conditional anticancer compounds spanned phases of clinical development and included non-oncology drugs were assessed. […] We also traced conditional phenotypes for several chemotherapeutics to availability of HPLM-specific metabolites and confirmed others for compounds whose reported targets are encoded by nonessential genes. Our findings establish generalizable strategies for exploiting conditional lethality in HPLM to reveal therapeutic candidates and mechanisms of action in cancer cells.
Described herein are the results of each viability screens against three cell lines: NOMO1 (an acute myeloid leukemia cell line); P12-Ichikawa (a T-cell acute lymphoblastic leukemia); and SEM (a B-cell ALL). Each assay was screened using 3 different cell culture media: homemade human plasma-Like medium with 10% dialyzed fetal bovine serum (HPLM+ds); RPMI1640 with 10% untreated FBS and 5mM glucose (RPMI+s); and RPMI1640 with 10% dialyzed fetal bovine serum and 5 mM glucose (RPMI+ds).
PROTOCOL TABLE (as described by Inglese J, Shamu CE and Guy RK. 2007)
SEQUENCE No. (e.g., 1, 2, 3, etc.); […] (e.g., Cells, Incubation, Reagent, etc.); VALUE and DESCRIPTION.
1; Cells; 5 uL; white, solid bottom 1536-well Greiner assay plate.
2; Compounds; 23 nL; Kalypsis pin tool (Wako USA) equipped with a 1536-well pin head to transfer to the assay plates.
3; Incubation; 48 hours; 37C incubation.
4; Reagent; 3 uL; CellTiter Glo (Promega).
5; Incubation; 5 min, room temperature
6; Detection; Luminescence, Viewlux PerkinElmer.
NOTES (numbers refer to Sequence numbers above)
1. Briefly, 5 ul of cell reagent was dispensed using a Multidrop Combi Dispenser. The NOMO1 and SEM cells were plated at 500 cells/well and the P12-Ichikawa line at 1000 cells/well.
2. After seeding the cells, 23 nL of MIPE 4.1 library compounds (in DMSO) were added to each plate using a Kalypsys 1536 Pintool dispenser. Bortezomib at final concentration of […] and DMSO were added to each plate as positive and negative controls respectively. For each screen, MIPE 4.1 compounds were added over an eleven-point concentration range […] in 3-fold dilutions.
3. Each plate was covered with a stainless steel gasketed lid to prevent evaporation and incubated for 48 hour at 37C, 95% relative humidity, and 5% CO2.
4-5. Three microliter CellTilter-GloTM luminescent substrate mix (Promega) reagent was added to the assay plate and incubated at room temperature for 5 min.
6. The luminescence signal was measured using a ViewLux (PerkinElmer) multiplate reader with a 2 second exposure time per plate. Data for each compound were normalized as percent viability such that measurements for DMSO and the empty well controls in each plate were defined as 100% and 0%, respectively.
Potency is the fitted concentration of half-maximal effect.

Row | Structure (SMILES) | viability | Potency
1 | O=C(O)C1=NC(C(=O)O)CC(C=CN2c3cc(O)c(OC4OC(CO)C(O)C(O)C4O)cc3CC2C(=O)O)=C1 (stereo not given) | 107% (inactive) | –
2 | COc1ccccc1OCC(O)CN1CCN(CC(=O)Nc2c(C)cccc2C)CC1 (stereo not given) | 100% (inactive) | –
3 | Cc1c(O)cccc1C(=O)N[C@@H](CSc1ccccc1)[C@H](O)CN1C[C@H]2CCCC[C@@H]2C[C@@H]1C(=O)NC(C)(C)C | 96.9% (inactive) | –
4 | CC1(C)[C@H](O[C@H]2O[C@H](C(=O)O)[C@@H](O)[C@H](O)[C@H]2O[C@@H]2O[C@H](C(=O)O)[C@@H](O)[C@H](O)[C@H]2O)CC[C@@]2(C)[C@H]1CC[C@]1(C)[C@H]2C(=O)C=C2[C@H]3C[C@@](C)(C(=O)O)CC[C@]3(C)CC[C@]21C | 95.1% (inactive) | –
5 | NS(=O)(=O)c1cc2c(cc1Cl)NC(C(Cl)Cl)NS2(=O)=O (stereo not given) | 99.7% (inactive) | –
6 | O=C(O)CCc1ccc(NCc2cccc(Oc3ccccc3)c2)cc1 | 104% (inactive) | –
7 | CN(C(Cc1ccc(OS(=O)(=O)c2cccc3cnccc23)cc1)C(=O)N1CCN(c2ccccc2)CC1)S(=O)(=O)c1cccc2cnccc12 (stereo not given) | – | 14800 nM (active)
8 | COc1ccc([C@@H]2CC(=O)c3c(O)cc(O[C@@H]4O[C@H](CO[C@@H]5O[C@@H](C)[C@H](O)[C@@H](O)[C@@H]5O)[C@@H](O)[C@H](O)[C@@H]4O)cc3O2)cc1O | – | inactive
9 | Nc1nc(OCc2ccccc2)c2[nH]cnc2n1 | 93.8% (inactive) | –
10 | C=C1C[C@@]2(O)O[C@@]3(C[C@H]2C(C)C)[C@H](C)CC[C@H]13 | 105% (inactive) | –
11 | COc1cc2c(Oc3ccc(NC(=O)C4(C(=O)Nc5ccc(F)cc5)CC4)cc3F)ccnc2cc1OCCCN1CCOCC1 | – | 2350 nM (active)
12 | Clc1ccc(-c2nc3sccn3c2C=NOCc2ccc(Cl)c(Cl)c2)cc1 | 98.7% (inactive) | –
13 | CN(C)c1cccc(-c2c3c(=O)n(-c4ccccc4Cl)[nH]c3cc(=O)n2C)c1 | – | 1050 nM (active)
14 | c1ccc2c(CCNc3ccc(Nc4ccncc4)cc3)c[nH]c2c1 | – | 16600 nM (active)
15 | Cc1ccc(C(=O)Nc2ccc(Oc3cc4cnn(C)c4cc3-c3cn[nH]c3)c(F)c2)c(=O)n1-c1ccc(F)cc1 | – | 6600 nM (active)
16 | COc1ccc2c(c1)c(CC(=O)O)c(C)n2C(=O)c1ccc(Cl)cc1 | 95.8% (inactive) | –
17 | CC[C@H](C=C[C@@H](C)[C@H]1CC[C@H]2[C@@H]3CC=C4C[C@@H](O)CC[C@]4(C)[C@@H]3CC[C@]12C)C(C)C | 106% [at 23.2 µM] (inactive) | –
18 | CC1(CN2CCC(n3c(=O)[nH]c4ccccc43)CC2)OCc2ccccc2-n2cccc21 (stereo not given) | 103% (inactive) | –
19 | CC(=O)[C@H]1CC[C@H]2[C@@H]3CC=C4C[C@@H](O)CC[C@]4(C)[C@H]3CC[C@]12C | 90.5% (inactive) | –
20 | C[C@@H](CN1CC(=O)NC(=O)C1)N1CC(=O)NC(=O)C1 | – | 833 nM (active)

Row | Structure (SMILES) | viability | Potency
21 | CC(C)C[C@@H](N)[C@H](O)C(=O)N[C@H](C(=O)N[C@H](C(=O)N[C@@H](CC(=O)O)C(=O)O)C(C)C)C(C)C | 96.5% (inactive) | –
22 | COc1ccc(C(=O)CC(=O)c2ccc(C(C)(C)C)cc2)cc1 | 88% (inactive) | –
23 | CC1(C)OC2=C(C(=O)c3ccccc3C2=O)[C@H](NCc2ccccc2)[C@H]1O | – | 8330 nM (active)
24 | COc1ccc(S(=O)(=O)Nc2cc(-c3c(O)ccc4ccccc34)c(O)c3ccccc23)cc1 | – | 20900 nM (active)
25 | C[C@@H](Cc1cc2c(c(C(N)=O)c1)N(CCCO)CC2)NCCOc1ccccc1OCC(F)(F)F | 90.3% (inactive) | –
26 | CCc1cc(C(N)=S)ccn1 | 87.6% (inactive) | –
27 | CC(C=CC(=O)NO)=C[C@@H](C)C(=O)c1ccc(N(C)C)cc1 | – | 1180 nM (active)
28 | CC(C)C(=O)Oc1ccc(CO)cc1[C@H](CCN(C(C)C)C(C)C)c1ccccc1 | 99.5% (inactive) | –
29 | CO[C@H]1C=CC=C(C)C(=O)NC2=CC(=O)C(NCCN(C)C)=C(C[C@@H](C)C[C@H](OC)[C@@H](O)[C@@H](C)C=C(C)[C@@H]1OC(N)=O)C2=O | – | 743 nM (active)
30 | COC(=O)C1C2CC3c4[nH]c5cc(OC)ccc5c4CCN3CC2CC(OC(=O)c2cc(OC)c(OC)c(OC)c2)C1OC (stereo not given) | 86.8% (inactive) | –
31 | Cc1ccccc1C(C(=O)NC1CCCC1)N(C(=O)Cn1cnc2ccccc21)c1cccc(F)c1 (stereo not given) | 98.7% (inactive) | –
32 | COc1cc(OC)c(C=CS(=O)(=O)Cc2ccc(OC)c(NCC(=O)O)c2)c(OC)c1 | – | 235 nM (active)
33 | CNC[C@H](O)c1ccc(O)c(O)c1 | 104% [at 92.2 µM] (inactive) | –
34 | C[N+](C)([O-])CCNc1ccc(NCC[N+](C)(C)[O-])c2c1C(=O)c1c(O)ccc(O)c1C2=O | – | 743 nM (active)
35 | Cc1ccc2c(=O)c3cccc(CC(=O)O)c3oc2c1C | 106% (inactive) | –
36 | CCOc1cc(C(C)(C)C)ccc1C1=N[C@@](C)(c2ccc(Cl)cc2)[C@@](C)(c2ccc(Cl)cc2)N1C(=O)N1CCN(CC(=O)N2CCOCC2)CC1 | 97.9% (inactive) | –
37 | CC(NCc1ccc2c(c1)nc(NC(=O)c1ccc(-c3cn[nH]c3)s1)n2CC(C)(C)O)C(C)(C)C (stereo not given) | – | 2640 nM (active)
38 | O=C(O)C=Cc1ccc(Cn2ccnc2)cc1 | 96.8% (inactive) | –
39 | O=C(O)c1cc(=O)c2c(OCC(O)COc3cccc4oc(C(=O)O)cc(=O)c34)cccc2o1 | 100% (inactive) | –
40 | NS(=O)(=O)c1cc(C(=O)O)c(NCc2ccco2)cc1Cl | 93.1% (inactive) | –
